Laboratory results as given in PubChem BioAssay (NCI).
Compounds without any hit were thinned out: in the full panel of roughly 83,000, 20% have a hit.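 In brief: 96-well plates, 48 h treatment, single concentration, percent growth endpoint.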 Unmarked numbers belong to inactive results. The source made the active and inactive calls. The calls were made as follows: active = growth percent below 10; inactive = the rest.

Key:
Experiment in all cases: NCI-60 one-dose screen, 48 h (100 = growth as untreated, 0 = no growth, -100 = all killed)
Conditions in all cases: 10 µM
[1] = system: NCI-H23 lung
[2] = system: NCI-H226 lung
[3] = system: NCI-H322M lung
[4] = system: HOP-62 NSCLC
[5] = system: NCI-H460 lung
[6] = system: HOP-92 NSCLC
[7] = system: NCI-H522 lung
[8] = system: A549/ATCC NSCLC
[9] = system: 786-0 renal
[10] = system: COLO 205 colon
[11] = system: DU-145 prostate
[12] = system: K-562 leukemia
[13] = system: MALME-3M melanoma
[14] = system: MDA-MB-231 breast
[15] = system: SF-268 CNS
[16] = system: SF-295 CNS
[17] = system: SF-539 CNS
[18] = system: UACC-257 melanoma
[19] = system: M14 melanoma

SMILES | growth [1] | growth [2] | growth [3] | growth [4] | growth [5] | growth [6] | growth [7] | growth [8] | growth [9] | growth [10] | growth [11] | growth [12] | growth [13] | growth [14] | growth [15] | growth [16] | growth [17] | growth [18] | growth [19]
O=C(CNc1nc(-c2ccccc2)cs1)Nc1ccc(Cl)cc1 | -93.8% (active) | -62.5% (active) | -98% (active) | -76.1% (active) | -51.2% (active) | -71.9% (active) | -80.2% (active) | -49.8% (active) | -72.8% (active) | -80.1% (active) | -93.3% (active) | -16.4% (active) | -90.3% (active) | -94.3% (active) | -49% (active) | -96.9% (active) | -98.8% (active) | -78.8% (active) | -90.9% (active)
O=C1CCC(N2Cc3cc(CC(=O)Nc4ccc(N5CCCCC5)cc4)ccc3C2=O)C(=O)N1 (centres undefined) | 93.8% | 16.3% | 56.6% | 23.5% | 98.6% | -5.24% (active) | 65.3% | 68.3% | 42.5% | 37.5% | 94.5% | 77.3% | -25.4% (active) | 7.12% (active) | 61.9% | 57.4% | 65.6% | 102% | 39.4%
COc1ccccc1C(=O)NNC(=O)CSc1nc2c(c(=O)[nH]1)CCCC2 | 91.4% | 83.6% | 103% | 93.5% | 111% | 86.2% | 104% | 106% | 115% | 113% | 104% | 100% | 95.6% | 86.3% | 101% | 99.2% | 101% | 107% | 101%
Brc1ccc(N/N=C/c2c[nH]c3ccccc23)nc1 | 41.1% | 35.5% | 47.6% | 32% | 9% (active) | -28.4% (active) | 24.9% | 37.7% | 0.458% (active) | 48.8% | 37.7% | 11.7% | 64.1% | -26% (active) | 21.4% | 25.3% | 21% | 70.8% | 14.3%
COc1cc2c3c(n(CCCN4CCOCC4)c(=O)c2cc1OC)-c1nc2c(cc1C3=O)OCO2 | 4.12% (active) | 6.34% (active) | 41% | -12.4% (active) | -15.4% (active) | -2.4% (active) | 39.9% | 19% | -6.02% (active) | 13% | 3.38% (active) | 25.9% | 40.2% | 6.41% (active) | 21.9% | -30.8% (active) | -38.7% (active) | 51% | 13.4%
Cc1cc(C)nc(NS(=O)(=O)c2ccc(N/C(N)=N/c3nccc(-c4ccccc4)n3)cc2)n1 | 57.1% | 49.6% | 75.6% | 70.3% | 76.3% | 43.6% | 76.2% | 63% | 72.1% | 91.1% | 88.8% | 49.3% | 63.3% | 59.4% | 82% | 52.2% | 70% | 94% | 88.4%
